# Marburg entry inh: qHTS for inhibitors of binding or entry into cells for Marburg Virus; Marburg virus pseudotyped entry inhibition, cell reporter; Potency, µM (highest dose often 37.8 µM), for the others: at the top dose activity change, negative = inhibition, hits mostly inhibitors; 300,000 compounds, 1.8% hits; AID 540276, 2011; calls by dose curve; tested in HEK293 cells; note: potency is the fitted concentration of half-maximal effect
# VACV Venus inh: qHTS for Stage-Specific Inhibitors of Vaccinia Orthopoxvirus: Venus Reporter Primary qHTS | Potency, µM (highest dose often 36.5 µM), for inactives: at the top dose activity change, negative = inhibition, usual class: inhibitors | 330,000 compounds, 0.46% hits | Vaccinia virus Venus reporter expression, fluorescence | AID 720580, 2013; calls by dose curve; tested in A549 cells; note: potency is the fitted concentration of half-maximal effect; nearly all actives have a fitted effect of over 30% in size
# VACV mCherry inh: qHTS for Stage-Specific Inhibitors of Vaccinia Orthopoxvirus: mCherry Reporter Primary qHTS; Vaccinia virus mCherry reporter infection, fluorescence; Potency, µM (top dose mostly 36.5 µM), for the others: top-dose activity change, negative = inhibition, actives largely listed as inhibitors; 310,000 compounds, 0.63% hits; AID 720579, 2013; calls by dose curve; tested in A549 cells; note: potency is the fitted concentration of half-maximal effect; nearly all actives have a fitted effect of over 35% in size
# FMDV antiviral: High Throughput Screening for Foot and Mouth Disease Virus Antivirals; FMDV antiviral cell-based qHTS; AID 1159524, 2015; Potency, µM (doses to about 57.9 µM), inactives show at the highest dose activity change, negative = inhibition, hits mostly inhibitors; 410,000 compounds, 1.2% hits; calls by dose curve; tested in HEK293T cells; note: read-out not given here; potency is the fitted concentration of half-maximal effect; nearly all actives have a fitted effect of over 45% in size
# LASV entry inh: qHTS for Inhibitors of binding or entry into cells for Lassa Virus | Lassa virus pseudotype entry inhibition, cell reporter | Potency, µM (highest dose often 37.9 µM), without a hit: top-dose activity change, negative = inhibition, usual class: inhibitors | 300,000 compounds, 1.2% hits; calls by dose curve; tested in HEK293 cells; note: potency is the fitted concentration of half-maximal effect; nearly all actives have a fitted effect of over 50% in size
# HCMV inh: qHTS Assay for inhibitors of the human cytomegalovirus (HCMV) | HFF cells, HCMV-luciferase reporter, 72 h; active compounds read low | activity change, negative = inhibition, % at 57.5 µM | 410,000 compounds, 4.5% hits | AID 1259415, 2018; in the data active = activity change below about -60%; inconclusive = no clear call, values can overlap the other calls; inactive = above about -39%
#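 After 16 h attachment at 37C, HFF cells received test compound and HCMV-luciferase (1 PFU/cell); reporter luminescence read 72 h later, data normalized against buffer-only and known inhibitor Salinomycin.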
# Numbers without * were called inactive; i = inactive; ? = inconclusive; . = no result given; + = active, no number; [ ] = another dose, or the depositor's remark. This is a sample that favours compounds with a hit; in the whole collection about 6.5% have one here. % is set by controls: 0 for no effect and ±100 for the full control effect.
SMILES,Marburg entry inh,VACV Venus inh,VACV mCherry inh,FMDV antiviral,LASV entry inh,HCMV inh
Cc1ccc(S(=O)(=O)N2CCC(=O)N(CCOCc3cccc(Cl)c3)CC2)cc1,-5.4%,-19.9%,-10.0%,-7.4%,-15.6%,-63.6*
Cc1ccc(S(=O)(=O)c2nc(-c3cccs3)oc2SC(C)C)cc1,-23.5%[46.1 µM],-10.2%,-1.5%,-13.3%,-6.1%[46.1 µM],-7.2
Cc1cc2nc(CSc3ccccc3)cc(=O)n2[nH]1,11.4%[46.1 µM],3.2%,-4.2%,5.5%,-1.9%,-95.7*
CCOC(=O)c1c(S(=O)(=O)Nc2ccc(C)cn2)c(C)n(C)c1C,.,.,.,27.0%,.,0.0
Cc1c(C(=O)N(C)C2CCOC2)cnn1-c1ncc2c(n1)-c1ccccc1CCC2 (centres undefined),.,6.8%,-8.1%,46.1%,.,.
O=CN1CCCN(C(=O)c2cc(NC(=O)c3ccccc3)cc3ncn(C4CCCC4)c23)CC1,.,-2.7%,-11.4%,4.9%,.,.
COc1ccc(NC(=O)Nc2nnc(-c3cccs3)s2)cc1,1.8%,-2.3%,i,37.4%,.,36.5
CC1(C)CC(=O)C(N=Nc2ccc(Br)cc2)=C(O)C1,11.2%[46.1 µM],-9.9%,-3.6%,1.4%,4.2%,-60.3*
COc1ccc(NC(=O)CSc2nnc(-c3ccccc3C)n2C)cc1,-10.1%,.,.,-15.4%,24.7%,-67.3*
Oc1ccc2c(c1)oc1cc(O)ccc12,-22.8%,?,10µM*,60.6%,?,?
Cn1cccc1-c1nc2ccc(NC(=O)c3ccc([N+](=O)[O-])cc3)cc2[nH]1,25.9%,-1.4%,13.4%,-16.7%,14.9%,25.8
Cc1cccc(OC(=O)c2cc(-c3ccc4c(c3)OCCO4)on2)c1C,22.3%[46.1 µM],-4.7%,-6.3%,-12.6%,14.3%[46.1 µM],12.6
COc1cccc(C(=O)NN2CCOCC2)c1,.,.,.,-13.0%,.,21.6
Nc1ccccc1Sc1c[nH]c2ccccc12,.,.,.,13.3%,.,0.0
COc1ccc(-c2cc(=O)oc3c(O)c(O)ccc23)cc1,?,?,11.2µM*,0.0%,-4.2%,78.4
O=C(NCc1nnc(SCc2ccc(F)cc2)n1-c1ccc(F)cc1)C12CC3CC(CC(C3)C1)C2,8.91µM*,?,?,-23.7%,?,16.8
Nc1[nH]n2c(=O)cc(-c3ccccc3)nc2c1N=Nc1ccccc1,?,-15.1%,.,-21.8%,?,-78.7*
O=C(NCC1CCCO1)c1cncc(Br)c1 (centres undefined),.,.,.,10.9%,.,-29.0
O=C(Nc1nccs1)c1cc2c(s1)CCCCC2,?,?,.,8.91µM*,?,-64.4*
COC(=O)CC=C[C@H](C)[C@@H](NC(=O)C(F)(F)F)c1ccccc1Br,-21.4%[14.2 µM],.,.,.,.,.
CCOC(=O)Cn1c(=O)n(C2CCCCC2)c2nc(-c3c(F)cccc3Cl)nc(C(N)=O)c21,.,-8.1%,-16.9%,?,2.4%[46.1 µM],-81.8*
Cc1ccc(S(=O)(=O)N2CCC(=O)N(CCOCc3cccc(F)c3)CC2)cc1,24.2%,-19.2%,-8.7%,-15.1%,?,-6.6
COc1ccc(-n2ncc3c(N4CCC(C)CC4)ncnc32)cc1,.,-17.6%,-3.1%,-38.1%,.,109.5
N.N.O=C(O)C1(C(=O)O)CCC1.[Pt+2],-5.4%,.,.,.,-0.5%,.
CC#CCN1C(=O)NC(c2ccccc2)C(C#N)=C1C (centres undefined),23.2%[14.2 µM],.,.,.,.,.
SMILES,Marburg entry inh,VACV Venus inh,VACV mCherry inh,FMDV antiviral,LASV entry inh,HCMV inh
Cc1ccc(S(=O)(=O)N2CCCCC2)cc1NC(=O)CSc1ncnc2ccccc12,?,?,11.2µM*,-16.2%,?,-70.9*
CN(C)CC(O)CN1C(=O)N(CN2C(=O)N(CC(O)CN(C)C)C(=O)C2(C)C)C(C)(C)C1=O (centres undefined),-24.8%[46.1 µM],-1.6%,5.7%,7.1%,-2.3%,-61.9*
CCCCn1c(-c2csc3c2CCC(C)C3)n[nH]c1=S (centres undefined),-1.9%,.,.,-16.3%,14.8%,-60.9*
N#Cc1c(NCc2ccccc2)ccnc1NCc1cccnc1,?,?,?,-14.8%,-22.7%,-80.2*
CC(C)(C)N(Cc1ccccc1)C(=O)CN1C(=O)NC2(CCCCCC2)C1=O,.,.,.,-25.3%,.,-61.3*
CC(C)(C)C(=O)Nc1ccc(-c2cnco2)cc1,9.4%,-14.9%,i,36.3%,12.9%,25.1
Nc1c(-c2ccccc2)c(CSc2nc3ccccc3[nH]2)nn1-c1ccc(Cl)cc1,?,?,-23.5%,0.0%,?,-39.0
C=CCSc1nc(N)c(C#N)c(-c2ccc(C)cc2)c1C#N,-9.8%[46.1 µM],-28.6%,.,-1.6%,-17.6%,?
CS(=O)(=O)N1CCN(c2ccc(NC(=O)c3cc4ccccc4o3)cc2)CC1,.,.,.,0.0%,.,-17.5
O=C(/C=C/c1ccccc1)CCN1CCOCC1,?,?,10µM*,?,?,-17.2
Cc1ccc(C)c(S(=O)(=O)NCc2nc(N3CCCC3)c3cc(Cl)ccc3n2)c1,.,-4.7%,-9.0%,-1.2%,.,.
COc1ccc(-n2c(CN3CCOCC3)nc3ccc([N+](=O)[O-])cc3c2=O)c(OC)c1,18.6%[46.1 µM],1.1%,-18.7%,-6.8%,29.8%[46.1 µM],51.1
Cc1noc(/C=C/N(C)C)c1S(=O)(=O)N1CCC(C(=O)O)CC1,.,1.7%,44.9%,-15.2%,.,-69.2*
C[C@H](NC(=O)/C(C#N)=C/c1ccc(O)c(O)c1)c1ccccc1,?,.,.,53.8%,?,.
COc1cccc(C(=O)Nc2cc(-c3ccccc3)no2)c1,?,-5.4%,-3.2%,-41.1%,1.9%[46.1 µM],94.2
O=C(CSc1nnc2c(n1)[nH]c1ccc(F)cc12)NCc1ccc(F)cc1,2.9%[46.1 µM],-5.3%,5.3%,-9.5%,.,-34.0
CC(C)(C)NC(=O)C(c1ccc(-c2ccccc2)cc1)N(C[C@H]1CC[C@@H]([C@@H]2CC[C@H](CO)O2)O1)C(=O)c1ccc(C(C)(C)C)cc1 (some centres undefined),.,?,-21.9%,0.0%,.,-100.7*
O=S1(=O)C=C(Sc2nnc(-c3ccccc3)o2)c2ccccc21,5.8µM*,.,.,10µM*,20.6µM*,.
CCOc1ccc(C(C)=O)cc1CN1C(=O)C(=O)N(CC)C1=O,?,-1.5%,i,14.1µM*,14.6%[46.1 µM],?
c1ccc(Cn2c3ccccc3c3nnc(SCCN4CCCCC4)nc32)cc1,-13.9%[46.1 µM],-2.1%,-5.2%,-25.2%,4.7%,-60.1*
O=C(c1cccc(Cl)c1)N1CCCC(Cn2cc(C(=O)N3CCCC3)nn2)C1 (centres undefined),.,0.0%,-4.1%,13.9%,.,.
O=C(O)c1ccc(N2C(=O)/C(=C/c3ccc(-c4ccc([N+](=O)[O-])cc4)o3)C=C2c2ccccc2)cc1,-14.6%[46.1 µM],176.6%,-6.7%,15.8µM*,-5.0%[46.1 µM],.
CCOc1ccccc1Nc1nc(-c2sc(C)nc2C)cs1,?,?,3.55µM*,4.3%,-4.7%[46.1 µM],58.6
